# Inconclusive results are not listed. The source made the active and inactive calls. Rule for the calls, unless noted: active = hit-call score of the fitted dose curve at least 0.9, where 1 is the maximum; inactive = score below 0.9.
# Key:
# [1] = target: Nucleoli Translocation, AR (gene 367) (UniProt P10275); experiment: UPITT_HCI_U2OS_AR_TIF2_Nucleoli_Antagonist: University of Pittsburgh U2OS Androgen Receptor-Transcriptional Intermediary Factor 2 (AR-TIF2) Antagonism High Content Imaging Assay for Nucleoli Translocation (AID 2283997; active = hit-call score of the fitted dose curve at least 0.9, where 1 is the maximum)
# In short: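 Measured quantity was AR-RFP fluorescence localized to nucleoli in engineered U2OS cells also bearing TIF2-GFP, acquired on automated high-content imagers. Primary testing used 20 uM compound; actives were confirmed in triplicate wells.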
# [2] = target: Ratio of Nucleoli Translocation and Cytoplasm, AR (gene 367) (UniProt P10275); experiment: UPITT_HCI_U2OS_AR_TIF2_Nucleoli_Cytoplasm_Ratio_Agonist: University of Pittsburgh U2OS Androgen Receptor-Transcriptional Intermediary Factor 2 (AR-TIF2) Agonism High Content Imaging Assay for Ratio of Nucleoli Translocation and Cytoplasm (AID 2284000; active = hit-call score of the fitted dose curve at least 0.9, where 1 is the maximum;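 note: hits raise the red nucleolar to cytoplasm ratio above vehicle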)
# In short: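 Read-out first: nucleolar-to-cytoplasm ratio of red (AR-RFP) signal, quantified by high-content imaging in U2OS cells co-expressing TIF2-GFP. Activity is scored as signal increase over DMSO. Single-point screening used 20 uM final (0.2% DMSO).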
# [3] = CCTE_Simmons_MITO_basal_resp_rate: CCTE's HepG2 Seahorse XF Respirometric Screening Assay at Basal Respiratory State, Simmons Lab (AID 2284001); conditions: actives raise or lower the signal
# In short: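 HepG2 respirometry; 7-pt titration 125 nM–100 uM final; kinetic OCR at 6 min intervals for 72 min; n=3 biological, technical singles; DMSO baseline, gain or loss fit; fenpyroximate (decrease) and 2,4-DNP (increase) controls.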
# [4] = CCTE_Simmons_MITO_max_resp_rate: CCTE's HepG2 Seahorse XF Respirometric Screening Assay at Maximal Respiratory State [uncoupled], Simmons Lab (AID 2284002); conditions: actives raise or lower the signal
# In short: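 Read-out is oxygen consumption rate at maximal respiration, taken after FCCP uncoupling of compound-treated HepG2 cells. Seven final concentrations from 125 nM to 100 uM were tested, each in three biological replicates.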
# [5] = CCTE_Simmons_MITO_inhib_resp_rate: CCTE's HepG2 Seahorse XF Respirometric Screening Assay at Inhibited Respiratory State [full ETC block], Simmons Lab (AID 2284006); conditions: actives raise or lower the signal
# In short: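 Inhibited respiration was taken as HepG2 oxygen consumption after rotenone/antimycin A, which followed test-compound and FCCP injections. Chemicals were tested at seven final concentrations from 125 nM to 100 uM. Activity was fitted bidirectionally relative to DMSO.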
# [6] = CCTE_Simmons_MITO_viability: CellTiter-Glo Viability Assessment for CCTE's HepG2 Seahorse XF Respirometric Screening Assay [post-hoc], Simmons Lab (AID 2284007; active = hit-call score of the fitted dose curve at least 0.9, where 1 is the maximum)
# In short: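 HepG2 cells; test chemical 7 conc. (125 nM–100 uM final) × 90 min; then luminescent ATP detection. DMSO vehicle. Positive control dichlone, 8 conc. from 10 nM to 100 uM final. Loss-of-signal endpoint.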
# [7] = CCTE_Harrill_HTTr_Apoptosis_DMEM_24hr: (Pilot) CCTE's 24-hour Apoptosis Assessment for the High-Throughput Transcriptomics (HTTr) Platform, in MCF-7 cells cultured in DMEM + 10% fetal bovine serum, Harrill Lab (AID 2283983)
# In short: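 MCF-7 cells in DMEM + 10% FBS, eight-point dilution series, 24 h exposure. Caspase-3/7 activation imaged by high-content imaging with CellEvent Caspase 3/7 Green. Bidirectional curve fitting against DMSO baseline.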
# [8] = CCTE_Harrill_HTTr_Apoptosis_PRF_DMEM_6hr: (Pilot) CCTE's 6-hour Apoptosis Assessment for the High-Throughput Transcriptomics (HTTr) Platform, in MCF-7 cells cultured phenol red-free DMEM + 10% charcoal-stripped fetal bovine serum, Harrill Lab (AID 2283984)
# In short: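 MCF-7 cells in phenol red-free DMEM + 10% charcoal-stripped FBS, eight-point dilution series, 6 h exposure. Caspase-3/7 activation imaged by high-content imaging with CellEvent Caspase 3/7 Green; bidirectional fit versus DMSO baseline.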
# [9] = CCTE_Harrill_HTTr_Apoptosis_PRF_DMEM_24hr: (Pilot) CCTE's 24-hour Apoptosis Assessment for the High-Throughput Transcriptomics (HTTr) Platform, in MCF-7 cells cultured in phenol red-free DMEM + 10% charcoal-stripped fetal bovine serum, Harrill Lab (AID 2283986)
# In short: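 MCF-7 cells in phenol red-free DMEM with 10% charcoal-stripped FBS, exposed 24 h across an eight-point dilution series. Caspase-3/7 activation imaged with CellEvent Green by high content imaging; bidirectional fitting against DMSO.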
# DIO1 (gene 1733) = experiment: CCTE_GLTED_hDIO1: CCTE's human Deiodinase 1 (DIO1) Inhibition Assay, Great Lakes Toxicology and Ecology Division (GLTED) Lab (AID 2283987; active = hit-call score of the fitted dose curve at least 0.9, where 1 is the maximum;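 note: isolated human DIO1 enzyme in a cell-free setup rather than cells; enzyme activity read as free iodide liberated from substrate via Sandell-Kolthoff colorimetry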)
# In short: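 Inhibition of human deiodinase 1 is scored as reduced iodide liberation after a 3 h enzyme–chemical incubation, detected colorimetrically by the Sandell-Kolthoff reaction against DMSO controls.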
# Sequence of Ratio of Nucleoli Translocation and Cytoplasm, AR (gene 367) (P10275 whole entry, looked up): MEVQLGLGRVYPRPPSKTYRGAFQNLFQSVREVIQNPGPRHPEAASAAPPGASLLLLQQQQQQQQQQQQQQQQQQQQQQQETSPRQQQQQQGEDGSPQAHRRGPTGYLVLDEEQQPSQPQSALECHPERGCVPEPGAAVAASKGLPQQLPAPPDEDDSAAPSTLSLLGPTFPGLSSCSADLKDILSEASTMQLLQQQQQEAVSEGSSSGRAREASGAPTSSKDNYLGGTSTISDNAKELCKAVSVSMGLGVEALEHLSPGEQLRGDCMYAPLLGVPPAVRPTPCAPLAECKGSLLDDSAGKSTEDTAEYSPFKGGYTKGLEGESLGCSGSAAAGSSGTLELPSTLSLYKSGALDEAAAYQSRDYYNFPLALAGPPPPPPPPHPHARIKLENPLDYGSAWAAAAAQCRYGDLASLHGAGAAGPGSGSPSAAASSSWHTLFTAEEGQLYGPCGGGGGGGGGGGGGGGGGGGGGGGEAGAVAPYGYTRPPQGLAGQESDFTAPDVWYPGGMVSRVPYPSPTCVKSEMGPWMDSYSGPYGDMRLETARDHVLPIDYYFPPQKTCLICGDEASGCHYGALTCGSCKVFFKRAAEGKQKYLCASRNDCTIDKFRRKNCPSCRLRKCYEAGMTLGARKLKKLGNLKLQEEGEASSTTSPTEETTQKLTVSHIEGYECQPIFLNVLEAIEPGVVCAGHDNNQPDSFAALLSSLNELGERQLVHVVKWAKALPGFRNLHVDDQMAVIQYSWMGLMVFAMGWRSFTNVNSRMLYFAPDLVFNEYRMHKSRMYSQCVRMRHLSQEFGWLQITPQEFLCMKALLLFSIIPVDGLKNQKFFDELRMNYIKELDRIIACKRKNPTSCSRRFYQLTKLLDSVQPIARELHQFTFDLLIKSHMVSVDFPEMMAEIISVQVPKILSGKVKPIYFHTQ
# Sequence of Nucleoli Translocation, AR (gene 367) (P10275 whole entry, looked up): as above
structure (smiles),measurement,setting,value
CCCCOCCOCCOCc1cc2c(cc1CCC)OCO2,outcome,[1],inactive
same,outcome,[2],inactive
O=C(Nc1ccc([N+](=O)[O-])cc1Cl)c1cc(Cl)ccc1O,AC50,[3],1.57 µM (active)
same,AC50,[4],0.928 µM (active)
same,AC50,[5],1.36 µM (active)
C[C@]12C[C@H](O)[C@H]3[C@@H](CCC4=CC(=O)CC[C@@]43C)[C@@H]1CC[C@@H]2C(=O)CO,AC50,[3],42 µM (active)
same,outcome,[4],inactive
same,outcome,[6],inactive
CC(C)CCCCCCc1ccc(O)cc1,AC50,[7],77.5 µM (active)
same,outcome,[8],inactive
same,AC50,[9],77.2 µM (active)
same,AC50,DIO1 (gene 1733),49.4 µM (active)
same,AC50,[3],50 µM (active)
same,AC50,[4],43.8 µM (active)
same,outcome,[5],inactive
same,outcome,[6],inactive
C=CCOC(Cn1ccnc1)c1ccc(Cl)cc1Cl (centres undefined),outcome,[7],inactive
same,outcome,[8],inactive
same,outcome,[9],inactive
same,AC50,[3],24.3 µM (active)
same,AC50,[4],38.2 µM (active)
same,outcome,[5],inactive
same,outcome,[6],inactive
O=C(c1ccccc1)C1CCCCC1,outcome,[1],inactive
same,outcome,[2],inactive
CCCOC(=O)c1ccc(C(=O)OCCC)nc1,outcome,[1],inactive
same,outcome,[2],inactive
CCCCOC(=O)C(C)Oc1ccc(Oc2ccc(C(F)(F)F)cn2)cc1 (centres undefined),outcome,[3],inactive
same,outcome,[4],inactive
same,outcome,[5],inactive
same,outcome,[6],inactive
CCOC(=O)C(C)Oc1ccc(Oc2nc3ccc(Cl)cc3o2)cc1 (centres undefined),outcome,[1],inactive
N#CSCSc1nc2ccccc2s1,AC50,[1],9.92 µM (active)
same,AC50,[2],12.8 µM (active)
same,AC50,[3],15.1 µM (active)
same,AC50,[4],22.7 µM (active)
same,outcome,[5],inactive
same,outcome,[6],inactive
CN(C)C(=O)Nc1ccc(Cl)c(Cl)c1,outcome,[1],inactive
CCOC(=O)NCCOc1ccc(Oc2ccccc2)cc1,AC50,[3],21.5 µM (active)
same,AC50,[4],19.8 µM (active)
same,outcome,[5],inactive
same,outcome,[6],inactive
CC(=O)S[C@@H]1CC2=CC(=O)CC[C@]2(C)[C@H]2CC[C@@]3(C)[C@@H](CC[C@@]34CCC(=O)O4)[C@H]12,outcome,[1],inactive

# Source: PubChem BioAssay (EPA / NIEHS)
